# Results reported in PubChem BioAssay AID540345 (The Scripps Research Institute Molecular Screening Center, 2011).
# Calls of active or inactive are those of the source. How the calls were made is not given here.
# System: Rolipram
# Experiment: off-target binding and CYP inhibition panel, profiling panel, selectivity assay for GPR7 antagonist project, biochemical, Ricerca HitProfilingScreen, CYP450, set 2 (AID 540345)
# Conditions: Ricerca radioligand binding/CYP panel, at 10 µM, active compounds read high
smiles,measurement,value
COc1ccc(Oc2c(Cl)cnn(C3c4ccccc4-c4ccccc43)c2=O)cc1,inhibition,5% (inactive)
